This is a sample that favours compounds with a hit; in the whole collection about 2.7% have one here.
A549 tox-1 – kills or reduces viability of A549 cells in Nrf2 counter-screen | A549 ARE-Fluc cells, CellTiter-Fluor viability, 18-24 h | Potency, µM (series often up to 46 µM), inactives show top-dose activity change, negative = cytotoxicity, most hits filed as inhibitors | 390,000 tested, 0.16% active; also: potency is read from the fitted curve at half-maximal effect; % is scaled to controls: 0 for no effect and ±100 for the full control effect
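A549 ARE-Fluc cells in 5% FBS OPTI-MEM, 5000 cells/well, rested 2 h then exposed to compounds in concentration-response for 18-24 h at 37 °C. Viability by CellTiter-Fluor fluorescence (Ex 405/Em 525) after 30 min; luciferase luminescence (BugLite, 15 min, RT) read afterwards.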
Nrf2 block – blocks Nrf2 signaling. Potency, µM (doses to about 46 µM), for the others: at the top dose activity change, negative = inhibition, usual class: inhibitors. A549 ARE-Fluc reporter, luciferase luminescence, 18-24 h. 360,000 tested, 2.1% active; also: potency is read from the fitted curve at half-maximal effect; % is scaled to controls: 0 for no effect and ±100 for the full control effect; nearly all actives have a fitted effect of over 60% in size
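Quantitative HTS in A549 cells stably bearing an antioxidant response element-firefly luciferase construct. Inhibition of Nrf2-driven transcription was scored by luminescence after 18-24 h of compound exposure at 37 °C.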
mIDH1 inhibitor – human IDH1 R132H inhibition; O75874; IDH1-R132H enzyme, NADPH consumption, diaphorase/resazurin fluorescence; Potency, µM (titrated, usually from 76.6 µM), without a hit: at the top dose activity change, negative = inhibition, most hits filed as inhibitors; 390,000 tested, 0.093% active; also: potency is read from the fitted curve at half-maximal effect; % is scaled to controls: 0 for no effect and ±100 for the full control effect; nearly all actives have a fitted effect of over 65% in size
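IDH1-R132H (0.5 ug/mL) preincubated 30 min with compound, then NADPH (0.016 mM) and alpha-KG (2 mM) added; 80 min at RT, pH 7.5. Remaining NADPH coupled via diaphorase/resazurin to fluorescence (540/590 nm); concentration-response curves normalized to no-enzyme control.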
Nrf2 ARE act – activators of Nrf2 (ARE) signaling; AID 624171; Potency, µM (titrated, usually from 46.1 µM), without a hit: at the top dose activation, usual class: activators; AREc32 ARE-luciferase reporter (MCF7-derived line), luminescence, 24 h; 410,000 tested, 0.31% active; also: potency is read from the fitted curve at half-maximal effect; % of control where 0% means no effect; nearly all actives have a fitted effect of over 65% in size
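Nrf2 activation is followed as ARE-luciferase induction in the AREc32 line after one day of compound treatment; luminescence is read with Steady-Glo.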
ALOX12 inh – ALOX12 (human) lipoxygenase inhibition | P18054 | purified 12hLO, xylenol orange hydroperoxide absorbance | Potency, µM (doses to about 108 µM), for inactives: at the top dose activity change, negative = inhibition, most hits filed as inhibitors | 580,000 tested, 1.1% active; also: potency is read from the fitted curve at half-maximal effect; % is scaled to controls: 0 for no effect and ±100 for the full control effect
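Purified human 12hLO at 150 nM in 25 mM Hepes, 0.01% Triton X-100, pH 7.0, preincubated 15 min at room temperature with compound. Reaction started with 40 uM arachidonic acid, 30 min at room temperature. Hydroperoxide measured by Fe-xylenol orange, 573/405 nm absorbance ratio.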
LDHA inh – LDHA (human) enzyme inhibition; P00338; purified LDHA, NADH/diaphorase-resazurin fluorescence; hits give low values; activity change, % (values are at about 110 or 230 µM); 480,000 tested, 0.15% active; in the data active = activity change below about -30%; inconclusive = mostly about -25% to -30%;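 also: plate controls were DMSO wells for no effect and wells without enzyme for full effect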
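Remaining NADH was detected by diaphorase (0.133 mg/mL) converting 37 µM resazurin to fluorescent resorufin, read at 0 and 20 minutes. The preceding 5-minute room-temperature reaction used 2 nM LDHA, 0.2 mM sodium pyruvate and 0.06 mM NADH at pH 7.4.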
FLuc counter 3 – counter-screen for Nrf2 inhibitors: firefly luciferase enzyme inhibition | 1,400 tested, 4% active | Potency, µM (top dose mostly 57.5 µM), inactives show at the highest dose activity change, negative = inhibition, most hits filed as inhibitors | purified firefly luciferase, luminescence inhibition | shares compounds with Nrf2 block | AID 720522; also: potency is read from the fitted curve at half-maximal effect; % is scaled to controls: 0 for no effect and ±100 for the full control effect; nearly all actives have a fitted effect of over 65% in size
Target sequence (P08659 whole entry, looked up): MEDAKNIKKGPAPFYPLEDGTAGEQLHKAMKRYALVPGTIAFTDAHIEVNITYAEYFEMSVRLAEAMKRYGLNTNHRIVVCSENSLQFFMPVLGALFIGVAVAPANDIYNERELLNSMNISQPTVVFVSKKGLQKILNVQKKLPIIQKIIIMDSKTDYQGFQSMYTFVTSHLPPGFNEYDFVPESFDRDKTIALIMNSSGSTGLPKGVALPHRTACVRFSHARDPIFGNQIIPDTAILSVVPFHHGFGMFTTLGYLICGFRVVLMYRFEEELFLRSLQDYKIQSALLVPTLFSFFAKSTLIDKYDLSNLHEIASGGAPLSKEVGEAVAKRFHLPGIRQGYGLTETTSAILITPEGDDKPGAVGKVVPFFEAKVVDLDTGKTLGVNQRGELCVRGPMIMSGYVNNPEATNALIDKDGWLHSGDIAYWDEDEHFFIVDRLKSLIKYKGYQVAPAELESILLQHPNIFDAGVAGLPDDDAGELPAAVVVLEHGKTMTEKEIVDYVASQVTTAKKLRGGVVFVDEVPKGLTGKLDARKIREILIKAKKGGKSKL
A549 tox-2 – counter-screen for Nrf2 inhibitors: cytotoxicity in A549 ARE cells | shares compounds with Nrf2 block | A549 ARE-Fluc cells, cytotoxicity counterscreen | Potency, µM (doses to about 46.1 µM), for inactives: top-dose activity change, negative = cytotoxicity, usual class: inhibitors | 1,400 tested, 2% active | AID 720523;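 also: potency is read from the fitted curve at half-maximal effect; cells exposed to compounds for 18 to 24 hours; % is scaled to controls: 0 for no effect and ±100 for the full control effect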
Nrf2 ARE inh – Nrf2 inhibition confirmed, A549 ARE-luciferase | A549 ARE-firefly luciferase reporter, luminescence | Potency, µM (top dose mostly 46.1 µM), for the others: at the highest dose activity change, negative = inhibition, actives largely listed as inhibitors | 1,400 tested, 74% active | AID 720524 | shares compounds with Nrf2 block; also: potency is read from the fitted curve at half-maximal effect; % is scaled to controls: 0 for no effect and ±100 for the full control effect; nearly all actives have a fitted effect of over 65% in size
* marks the source's active call; other numbers are inactive results; ? = inconclusive; nt = no result given; [ ] = another dose, or the depositor's remark. Unless noted, calls follow the shape of the dose curve; as a rule, active = well fitted curve in the direction sought with a large enough effect; inconclusive = small, poorly fitted or top-dose-only effect, or another doubt; inactive = no such curve, though single readings can be large; an effect the other way counts as inactive or inconclusive.

SMILES | A549 tox-1 | Nrf2 block | mIDH1 inhibitor | Nrf2 ARE act | ALOX12 inh | LDHA inh | FLuc counter 3 | A549 tox-2 | Nrf2 ARE inh
O=C1Nc2ccccc2C12OCC(COc1ccc(Cl)cc1)O2 (centres undefined) | -7% | ? | 3% | 1% | -17% | -1 | nt | nt | nt
COc1cc(NS(=O)(=O)c2cccc(Br)c2)c(C(=O)O)cc1OC | nt | nt | nt | nt | ? | 10 | nt | nt | nt
COc1ccccc1C(=O)COC(=O)c1cc(S(=O)(=O)N2CCCCC2)ccc1N1CCOCC1 | -5% | 9% | -2% | 0% | -13% | -2 | nt | nt | nt
Cc1nc2ccc(C(=O)OC(C)C(=O)NC3CCCC3)cc2nc1C (centres undefined) | nt | nt | nt | nt | -12% | 14 | nt | nt | nt
Cc1ccc2[nH]cc(CCNC(=O)/C=C/c3ccccc3)c2c1 | nt | nt | nt | nt | ? | 4 | nt | nt | nt
COc1ccccc1-[n+]1c(C)cc(/C=C2\Sc3ccccc3N2C)cc1C | ? | 4.1µM* | 0% | -2% | -8% | 0 | 0.54µM* | ? | 0.26µM*
O=C(c1sccc1-c1ccccc1)N1CCN(S(=O)(=O)c2ccc(F)cc2F)CC1 | nt | nt | nt | nt | ? | -2 | nt | nt | nt
COc1ccccc1NC(=S)NN=C(C)c1ccccn1 | -18% | 1.2µM* | 7% | 0% | ? | -6 | -28% | -22% | 2.6µM*
COC(=O)CCNC(=O)Cc1c(C)n(C(=O)c2ccc(Cl)cc2)c2ccc(OC)cc12 | 0% | 0% | 8% | 0% | ? | -3 | nt | nt | nt
COc1ccc(NS(=O)(=O)c2ccc(N3CCOCC3)c(N)c2)cc1 | -17% | 3.3µM* | -10% | -1% | -6% | 3 | -2% | 0% | 4.1µM*
CC(C)(C)c1ccc(OCC(=O)OCC(=O)Nc2sccc2C(N)=O)cc1 | nt | nt | nt | nt | ? | 1 | nt | nt | nt
S=C(Nc1ccc(Cl)cc1Cl)Nc1ccccc1Oc1ccccc1 | 2% | -21% | 8% | 4% | nt | -7 | nt | nt | nt
C=CCN1C(=O)[C@H]2CCC=C[C@H]2[C@@H]1c1cccc(C)c1 | 12% | 21% | 12% | 3% | ? | 9 | nt | nt | nt
O=C(NCCc1ccc(Cl)cc1)c1nc(-c2ccc(Cl)nc2)c2cnccn12 | nt | nt | nt | nt | 2%[6.33 µM] | nt | nt | nt | nt
Cc1cc(C(=O)NC2CCCc3c2cnn3-c2ccc(C)c(C)c2)n(C)n1 (centres undefined) | -21% | 0.21µM* | 3% | -1% | 21% | 0 | -7% | -11% | 0.023µM*
Cc1cccc(C(=O)Nc2ccc3oc(-c4ccncc4)nc3c2)c1 | -2% | 9.2µM* | -17% | -1% | -19% | -12 | -18% | -5% | 1.5µM*
COc1ccc(/C=C/C(=O)NC(=S)NCCc2ccc(OC)c(OC)c2)cc1 | ? | 7.3µM* | -1% | -1% | 1% | -3 | -4% | -13% | 5%
CNS(=O)(=O)c1ccc(Nc2c(C)nn(C)c2C)c([N+](=O)[O-])c1 | nt | nt | nt | nt | -24% | -5 | nt | nt | nt

Screening data: PubChem BioAssay, National Center for Advancing Translational Sciences (NCATS)
